# Shown are actives, neighbours in structure and some others; about 2.4% of the full set was active somewhere.
# TLR9-MyD88 block – inhibitors of human TLR9-MyD88 binding. Q9NR96+Q99836. CHO BLA complementation TLR9-MyD88, CCF4 FRET ratio. inhibition, % at 4.98 µM. hit rate 0.21% among 340,000;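 active means inhibition above the mean over all tested compounds plus 3 SD, cut at about 21% in these data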;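 further: 0% = DMSO only wells and 100% = clavulanate BLA inhibitor control wells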
# Target sequence (Q99836 whole entry, looked up): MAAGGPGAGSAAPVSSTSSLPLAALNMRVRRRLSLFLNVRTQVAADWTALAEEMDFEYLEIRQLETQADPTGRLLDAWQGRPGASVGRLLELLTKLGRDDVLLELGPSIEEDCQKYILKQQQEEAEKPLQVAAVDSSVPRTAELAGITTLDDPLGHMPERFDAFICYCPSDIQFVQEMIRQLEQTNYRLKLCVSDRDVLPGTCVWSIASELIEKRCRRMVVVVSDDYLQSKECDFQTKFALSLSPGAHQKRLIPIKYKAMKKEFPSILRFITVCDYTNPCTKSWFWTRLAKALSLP
# Target sequence (Q9NR96 whole entry, looked up): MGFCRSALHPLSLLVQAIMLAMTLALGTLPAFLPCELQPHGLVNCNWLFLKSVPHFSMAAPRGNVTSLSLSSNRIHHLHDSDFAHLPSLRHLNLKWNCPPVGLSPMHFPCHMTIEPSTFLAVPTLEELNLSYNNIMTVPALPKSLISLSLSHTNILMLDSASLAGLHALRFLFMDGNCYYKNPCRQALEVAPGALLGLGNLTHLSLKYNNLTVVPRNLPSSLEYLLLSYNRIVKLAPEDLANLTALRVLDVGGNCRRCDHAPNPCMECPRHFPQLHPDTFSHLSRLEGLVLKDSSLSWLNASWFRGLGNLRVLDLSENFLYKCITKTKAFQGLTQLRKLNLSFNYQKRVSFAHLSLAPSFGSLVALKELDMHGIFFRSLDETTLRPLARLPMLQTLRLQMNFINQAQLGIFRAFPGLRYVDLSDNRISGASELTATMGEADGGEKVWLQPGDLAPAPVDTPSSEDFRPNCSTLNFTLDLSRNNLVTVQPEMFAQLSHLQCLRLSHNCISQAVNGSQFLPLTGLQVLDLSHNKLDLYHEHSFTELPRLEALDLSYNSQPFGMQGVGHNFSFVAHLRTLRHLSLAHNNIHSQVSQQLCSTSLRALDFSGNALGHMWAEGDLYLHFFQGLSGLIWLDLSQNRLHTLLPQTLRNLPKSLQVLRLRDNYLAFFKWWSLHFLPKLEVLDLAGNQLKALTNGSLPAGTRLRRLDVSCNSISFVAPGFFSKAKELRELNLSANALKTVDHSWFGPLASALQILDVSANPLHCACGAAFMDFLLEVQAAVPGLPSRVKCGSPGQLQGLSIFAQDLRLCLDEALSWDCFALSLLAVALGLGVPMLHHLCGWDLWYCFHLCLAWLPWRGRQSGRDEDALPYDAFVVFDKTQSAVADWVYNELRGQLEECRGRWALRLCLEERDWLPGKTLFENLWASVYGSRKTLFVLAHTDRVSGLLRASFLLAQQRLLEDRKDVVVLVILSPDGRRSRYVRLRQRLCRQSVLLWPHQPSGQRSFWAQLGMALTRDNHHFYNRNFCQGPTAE
# HSF1 inhib – HSF1 inhibition; NIH3T3-HGL HSE-luciferase, MG132-induced, luminescence 8 h; stronger effect = lower value; activity change, negative = inhibition, % at 7.5 µM (by protocol); hit rate 0.77% among 300,000; AID 2098;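 active means more than half of replicate wells show activity change below -50%, luminescence cut by over half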;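 further: luciferase reports HSF-1 transcriptional activity via heat shock element; 0% = median of DMSO wells and -100% = zero luminescence signal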
# TLR4-MyD88 BLA – blocks binding of human TLR4 to MyD88 | O00206+Q99836 | HeLa CL3-4 TLR4/MyD88 BLA complementation, FRET ratio | inhibition, % at 8.4 µM | hit rate 0.18% among 200,000 | AID 861; in the data active means inhibition above about 25%;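 further: 0% = vehicle and 100% = reference inhibitor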
# NOD2-RIPK2 inh – inhibitors of human NOD2-RIPK2 interaction | O43353 | CHO BLA complementation NOD2-RIPK2, CCF4 ratio | inhibition, % at 4.98 µM | hit rate 0.38% among 360,000; in the data active means inhibition above about 21%;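 further: 0% = vehicle only and 100% = reference blocker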
# HSF-1 act – increases HSF-1 driven luciferase reporter signal | hit rate 1.7% among 300,000 | AID 504408 | NIH3T3-HGL HSF-1 luciferase reporter, MG132, 8 h; 100% = twice DMSO control signal | activation, % at 9 µM;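 active means mean replicate activation of at least 50% with a set share of replicates each reaching 50%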;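 further: 0% = median of the neutral control wells and 100% = twice that signal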
# TLR9-MyD88 cf – TLR9-MyD88 interaction inhibition, confirmation. shares compounds with TLR9-MyD88 block. CHO TLR9/MyD88 BLA complementation, CCF4 FRET ratio. inhibition, % at 4.98 µM. hit rate 51% among 680. AID 540250;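 active means mean inhibition across three repeats above about 21% taken from the earlier screen, limit read from the data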;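 further: blue over green emission ratio reports constitutive TLR9 MyD88 association via BLA complementation; 0% = DMSO vehicle wells and 100% = clavulanate BLA inhibitor wells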
# BLA nonselective – counter-screen for TLR9-MyD88 inhibitors: non-selective beta-lactamase inhibitors; hit rate 7% among 680; inhibition, % at 4.98 µM; CHO-BLA cells, CCF4 FRET ratio, BLA reporter; shares compounds with TLR9-MyD88 block;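 active means mean inhibition above a 50% cutoff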;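 further: counterscreen of TLR9-MyD88 hits on CMV-driven BLA in CHO-K1 cells; 0% = DMSO alone and 100% = clavulanate blocking BLA; higher means less blue over green ratio so more BLA blockade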
# TLR9 CHO tox – counter-screen for TLR9-MyD88 inhibitors: cytotoxicity in CHO cells; shares compounds with TLR9-MyD88 block; luminescence; inhibition, % at 4.98 µM; hit rate 39% among 680; in the data active means inhibition above about 11%
# Numbers without * were called inactive; nt = no result given.
SMILES,TLR9-MyD88 block,HSF1 inhib,TLR4-MyD88 BLA,NOD2-RIPK2 inh,HSF-1 act,TLR9-MyD88 cf,BLA nonselective,TLR9 CHO tox
Cc1cc(C)c2nc(NNC(=O)c3cc(-c4cccs4)nc4ccccc34)sc2c1,25*,-5,7,15,-5,1,4,-2
Cc1ccc(N2C(=O)Cc3ccccc3C2=O)cc1,22*,-4,nt,-4,7,42*,40,0
O=C(N/N=C/c1c(O)n(-c2ccc(Cl)cn2)c(=O)c2ccccc12)c1ccncc1,21*,-7,13,14,10,8,10,-5
COc1ccc(C2C=C(c3ccccc3)Nc3nnnn32)cc1 (centres undefined),24*,-2,1,-2,-7,4,1,-1
O=C(/C(=C/O)N=Nc1ccccc1)c1ccc(Cl)cc1,4,-22,-11,-5,-24,nt,nt,nt
Nc1[nH]c(C(=O)c2ccccc2)c(-c2ccc(Cl)cc2)c1C(=O)NCCc1c[nH]c2ccccc12,nt,nt,nt,0,nt,nt,nt,nt
CCCC(=O)Nc1ccc2c(c1)nc(CCN1CCN(c3ccccn3)CC1)n2C,27*,-7,nt,-5,-6,2,3,3
Cn1c(/C=C/c2ccccc2)nc2ccccc21,-6,-21,-4,1,-5,nt,nt,nt
CC(=O)c1ccc(N(CC(=O)NCCc2ccccc2)C(=O)c2csnn2)cc1,3,10,nt,-5,28,nt,nt,nt
CCOc1ncccc1C(=O)Nc1ccc(S(=O)(=O)N2CC(C)CC(C)C2)cc1 (centres undefined),-2,nt,nt,2,nt,nt,nt,nt
Cc1cc(N=Nc2ccc(Cl)cc2)cc(CN2CCOCC2)c1O,3,-3,nt,-11,-18,nt,nt,nt
CC(=O)c1ccc(NC(=O)c2noc(C(C)C)c2[N+](=O)[O-])cc1,-2,1,-1,-6,-3,nt,nt,nt
CSCC[C@H](NC(=O)c1cccc(S(=O)(=O)N2CCCCC2)c1)c1nc2ccccc2[nH]1,-9,nt,nt,-9,nt,nt,nt,nt
CNS(=O)(=O)c1cccc(C(=O)NNC(=O)c2ccc(COc3ccccc3)cc2)c1,-11,-4,nt,-11,-10,nt,nt,nt
CC(C)N(C(=O)[C@H]1C[C@H](CC(=O)NCCN2CCOCC2)C(=O)N2CCc3c([nH]c4cc(CCC(=O)N(C)C)ccc34)[C@]12C)C(C)C,6,nt,nt,11,nt,nt,nt,nt
Cc1ccc(O)c(NC(=O)CCCC(=O)O)c1,-1,4,-8,-4,0,nt,nt,nt
Nc1c(C(=O)Nc2nccs2)sc2nc(-c3cccs3)cc(C(F)(F)F)c12,22*,-9,24,19,0,7,12,-4
Cc1cccc(NC(=O)CCN2C(=O)c3ccccc3S2(=O)=O)c1C,21*,4,nt,-15,2,4,1,-1
O=C1N/C(=N\S(=O)(=O)c2ccccc2)S/C1=C\c1cc([N+](=O)[O-])ccc1O,25*,-6,nt,11,7,9,13,0
COc1cccc(C2CC(=O)Nc3c2c(=O)n(C)c(=O)n3C)c1OC (centres undefined),24*,-2,-15,-9,0,-2,-3,-5
CCc1nccn1C(=O)c1cnn2c(C(F)F)cc(-c3ccc(C)cc3)nc12,5,-1,8,-2,0,nt,nt,nt
O=c1c2ccccc2nc(SCc2cn3ccsc3n2)n1-c1ccccc1F,5,4,-5,3,10,nt,nt,nt
Cc1ccc(/C=C2/NC(=O)N(Cc3ccc(Br)cc3)C2=O)o1,22*,33,-4,12,59*,2,2,13*
Cc1cc(C(O)c2ncc(-c3ccccc3F)[nH]2)ccc1F (centres undefined),nt,nt,nt,4,nt,nt,nt,nt
CC(C)(C)S(=O)N1Cc2cc(C(=O)NCc3ccc4c(c3)OCO4)nc(-c3cccc(-c4ccccc4)c3)c2[C@@H]1CCO (some centres undefined),nt,nt,nt,1,nt,nt,nt,nt
SMILES,TLR9-MyD88 block,HSF1 inhib,TLR4-MyD88 BLA,NOD2-RIPK2 inh,HSF-1 act,TLR9-MyD88 cf,BLA nonselective,TLR9 CHO tox
OCC(O)C1OC(c2ccccc2)OC(CO)C1O (centres undefined),5,nt,nt,-2,nt,nt,nt,nt
O=[N+]([O-])c1ccc(Sc2cccc[n+]2[O-])c2nonc12,55*,-9,nt,89*,nt,59*,9,101*
CCc1ccccc1NC(=O)CN1CCN(C(=O)C2CCN(C(=O)/C=C/c3ccccc3)CC2)CC1,2,nt,nt,-8,nt,nt,nt,nt
O=C(NC1CCCCC1)c1cccc2c1C(=O)c1ccc(N3CCC(Cc4ccccc4)CC3)cc1S2(=O)=O,80*,nt,nt,21,nt,37*,41,1
C=CCCCCCCCCc1nc(SCC(=O)O)n[nH]1,32*,-3,nt,1,-10,-5,-1,1
O=C1C=CC(=O)N1CCCCCCCCCCN1C(=O)C=CC1=O,42*,nt,nt,5,nt,56*,34,96*
CCOCCCNC(=O)/C(C#N)=C/c1ccc(-c2ccc(S(=O)(=O)N3CCOCC3)cc2)o1,0,-6,-4,6,1,nt,nt,nt
Cc1ccc(N=N/C(=C\O)C(=O)c2ccc(Cl)cc2)cc1,21*,-64*,-12,-10,-64,6,4,11*
COc1ccc(S(=O)(=O)N2CCNC(=O)C2)cc1Br,22*,-2,14,6,1,-3,0,2
COc1ccc(C2CC(c3ccncc3)=NN2c2ccc(S(N)(=O)=O)cc2)cc1 (centres undefined),19,nt,nt,37*,nt,12,19,16*
CC(=O)C1=C(C)NC(SCC(=O)c2ccc(Cl)c(Cl)c2)=C(C#N)C1c1ccco1 (centres undefined),21*,23,18,4,17,7,8,9
O=Nc1onc(-c2ccc([N+](=O)[O-])cc2)c1NO,36*,2,7,2,-11,4,2,0
O=C1Nc2cc(C(=O)N3CCOCC3)ccc2S/C1=C/c1ccccc1F,-3,nt,nt,-7,nt,nt,nt,nt
CCCN1C(=O)/C(=C/c2ccc(C)s2)SC1=Nc1ccc(OC)cc1,4,1,-2,2,-11,nt,nt,nt
CCc1ccc(/C=C2/C(=O)N(c3ccccc3)C(=S)N2CC(=O)OC)s1,29*,-22,5,3,-33,10,33,2
COc1cccc(C(=O)N=c2sc3c(C)ccc(OC)c3n2C)c1,8,17,nt,1,43,nt,nt,nt
CC(NC(=O)OCc1ccccc1)C(=O)Oc1cc2oc(=O)cc(-c3ccccc3)c2cc1Cl (centres undefined),34*,-15,5,38*,-20,16,22,-10
OC(CN1CCC(Cc2ccccc2)CC1)c1ccccc1 (centres undefined),-11,-4,nt,-24,-1,nt,nt,nt
COc1ccc(/C=C2\C(=O)NC(=O)c3ccccc32)cc1OC,31*,25,nt,-5,25,54*,58*,26*
O=C(NCC1CCCO1)c1cccc2c1C(=O)c1ccc(N3CCC(Cc4ccccc4)CC3)cc1S2(=O)=O (centres undefined),32*,nt,nt,51*,nt,23*,25,10
N#CC1=C(N)Oc2cc(O)c(Cl)cc2C1c1ccccc1F (centres undefined),22*,6,nt,1,5,2,5,-2

# High-throughput results as filed in PubChem BioAssay.
